# From PubChem
# This is a sample that favours compounds with a hit; in the whole collection about 5.7% have one here.
# hcDAF-12 act: activates DAF-12 receptor from parasite H. contortus; HEK293 hcDAF-12 lit1-tk-luc reporter, luminescence; 0% DMSO, 100% Δ7-dafachronic acid; activation, % at 6.8 µM; 370,000 compounds, 1.4% hits;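 active = activation above the mean of all tested compounds plus 3 SD, cut at about 5.5% in these data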;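 note: 100% = response to 3 µM Δ7-dafachronic acid high control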
# DAX1 inh-1: inhibitors of DAX1 repression of SF-1 activated StAR promoter. HEK293T StAR-luciferase reporter, SF-1/DAX-1 repression relief. inhibition, % at 6.8 µM. 370,000 compounds, 1.1% hits. AID 652010;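 active = inhibition above the mean over all tested compounds plus 3 SD, cut at about 3.6% in these data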;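 note: 0% = DAX-1 cells with DMSO and 100% = cells lacking DAX-1 with DMSO; higher inhibition means more luminescence from relief of DAX-1 repression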
# DAX1 inh-2: NR0B1 (DAX1) inhibition; P51843; HEK293 Gal4-DAX1 luciferase reporter, luminescence; inhibition, % at 6.75 µM; 340,000 compounds, 0.99% hits; AID 504766;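 active = inhibition above the mean over all tested compounds plus 3 SD, cut at about 4.2% in these data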;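 note: 0% = DAX1-transfected cells with DMSO and 100% = empty-vector control cells with DMSO; inhibition shows as a rise in luminescence from relieved DAX1 repression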
# AHR activator: human AHR activation. P35869. AHR-responsive luciferase reporter cells, luminescence. activation, % at 5 µM. 320,000 compounds, 2.5% hits. AID 2796; in the data active = activation above about 47%;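 note: 0% = vehicle wells and 100% = reference agonist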
# Target sequence (P35869 whole entry, looked up): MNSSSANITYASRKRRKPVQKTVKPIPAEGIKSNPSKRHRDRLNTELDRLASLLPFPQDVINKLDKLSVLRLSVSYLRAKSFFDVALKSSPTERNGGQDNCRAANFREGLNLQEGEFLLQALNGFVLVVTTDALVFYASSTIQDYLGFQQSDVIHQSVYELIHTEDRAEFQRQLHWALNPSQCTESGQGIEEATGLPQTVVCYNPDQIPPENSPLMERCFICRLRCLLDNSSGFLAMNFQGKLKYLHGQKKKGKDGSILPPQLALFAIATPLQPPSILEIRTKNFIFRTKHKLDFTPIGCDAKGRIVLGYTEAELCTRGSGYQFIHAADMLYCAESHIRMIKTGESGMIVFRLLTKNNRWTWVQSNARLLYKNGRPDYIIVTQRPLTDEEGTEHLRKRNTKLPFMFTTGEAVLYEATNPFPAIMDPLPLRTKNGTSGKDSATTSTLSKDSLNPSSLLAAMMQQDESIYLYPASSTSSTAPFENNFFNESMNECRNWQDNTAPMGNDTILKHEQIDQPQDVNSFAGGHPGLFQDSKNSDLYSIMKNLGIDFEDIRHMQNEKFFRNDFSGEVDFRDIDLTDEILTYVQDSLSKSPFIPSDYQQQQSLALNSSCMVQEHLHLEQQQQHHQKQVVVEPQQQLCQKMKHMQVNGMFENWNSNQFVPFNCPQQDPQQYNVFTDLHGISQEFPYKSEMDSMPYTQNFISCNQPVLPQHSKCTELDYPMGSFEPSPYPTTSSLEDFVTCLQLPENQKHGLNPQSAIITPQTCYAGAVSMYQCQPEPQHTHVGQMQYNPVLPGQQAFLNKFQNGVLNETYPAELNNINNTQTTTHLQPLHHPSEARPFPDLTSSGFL
# hgDAF-12 ag: activates the H. glycines DAF-12 receptor ligand-binding domain | HEK293 GAL4-hgDAF12 UAS-luciferase reporter, agonist luminescence; normalized to butyrate control | activation, % at 6.8 µM | 370,000 compounds, 1.8% hits | AID 687014;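 active = activation above a cutoff set at the mean of all screened compounds plus 3 SD, cut at about 10% in these data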;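 note: 0% = DMSO wells and 100% = sodium butyrate wells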
# ssDAF12 agonist: activators of S. stercoralis DAF-12 nuclear receptor. HEK293 ssDAF-12/GRIP1 lit1-tk-luc reporter, luminescence; % of 3 µM dafachronic acid response. activation, % at 6.8 µM. 370,000 compounds, 1% hits. AID 652126;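 active = activation above the mean over all tested compounds plus 3 SD, cut at about 0.9% in these data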;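 note: 0% = DMSO-only wells and 100% = 3 µM delta7-dafachronic acid wells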
# Starred values were filed as active, the others as inactive; · = no result given.
SMILES,hcDAF-12 act,DAX1 inh-1,DAX1 inh-2,AHR activator,hgDAF-12 ag,ssDAF12 agonist
Cn1c(=O)cc(C(=O)N/N=C/c2ccc(Cl)cc2)[nH]c1=O,-2,0,·,1,0,-2
O=C(Nc1nc2c(F)cc(F)cc2s1)C1CC(=O)N(Cc2ccco2)C1 (configuration not stated),1,0,0,60*,-1,-1
c1ccc(-c2nnc(-c3ccco3)o2)cc1,5.8*,2,3,20,11*,0
O=C1CC(SCCc2nc3ccccc3[nH]2)C(=O)N1c1ccc(F)cc1 (configuration not stated),-2,0,1,-2,-2,-1
CCOC(=O)c1c(C)[nH]c(C)c1C(=O)CSc1nc2ccccc2[nH]1,-2,0,1,59*,-1,-2
Cc1ccc2cccc(OC(=O)c3c(F)cccc3Cl)c2n1,1,0,·,·,0,-1
C(#Cc1c(-c2ccsc2)sc2ccccc12)c1ccsc1,1,-1,0,72*,1,-1
COC(=O)c1ccc2nc(-c3ccco3)c(Cc3ccccc3OC)n2c1,2,-2,·,·,6,1.3*
Cc1ccc(-c2n[nH]c(=S)n2/N=C/c2cccn2C)cc1,2,0,1,37,0,-1
COC(=O)CNC(=O)C1Cc2ccccc2CN1S(=O)(=O)c1cccs1 (configuration not stated),0,0,2,4,-3,-1
CSc1cccc(NC(=O)CCc2ccccc2)c1,3,1,-1,14,4,0
C/C(=N\Nc1nnc2c3ccccc3n(C)c2n1)c1ccc(C)o1,0,-1,-2,88*,-1,-1
COCC(=O)Nc1ccccc1-c1ccccc1,-2,1,1,0,11*,-1
CCc1cc(=O)oc2c3c(cc(OCC(=O)NCCCn4ccnc4)c12)OC(C)(C)CC3,-2,0,0,5,-3,-1
C=CCc1c(C)nc(N2CCSCC2)[nH]c1=O,0,0,4.3*,0,1,-1
O=S(=O)(c1ccccc1)N1CCN(c2ncccn2)CC1,0,1,0,1,-3,-1
CC1CCN(C(=O)c2ccc(N3C(=O)c4ccccc4C3=O)cc2)CC1,1,0,1,-4,-1,-1
CCC(C)n1cnc2c(=O)oc3ccccc3c21 (configuration not stated),-2,0,-1,0,2,-2
CC1(C)CC(NC(=O)c2ccc(Cl)cc2)CC(C)(C)N1,-2,0,3,1,0,0
COc1cc(/C=N/NC(=O)c2ccccc2)ccc1O,4,1,5.9*,13,5,-1
CCCCn1c(N)c(N(CC(C)C)C(=O)c2c(CC)noc2C)c(=O)[nH]c1=O,-1,0,1,2,-2,-1
O=C1c2cccc3cccc(c23)C(=O)C1(O)O,5.8*,0,1,10,0,-1
COc1ccc(-c2cc(C(=O)N3CCN(c4ccccc4OC)CC3)no2)cc1OC,-3,0,0,2,-1,-2
C/C(=N\NC(=O)c1ccc(Cl)cc1)c1cccnc1,2,0,2,15,1,-1
O=C(NCc1ccco1)c1c2c(nc3ccccc13)CCC2,2,0,3,1,1,-1
CCc1cc(C(=O)NNC(=S)Nc2ccccc2C)cs1,2,3.6*,2,2,12*,0
CCOc1ccc(N(CCC#N)S(=O)(=O)c2ccc(OC)cc2)cc1,-2,-1,0,2,-1,-2
O=C(Cc1ccc([N+](=O)[O-])cc1)Nc1nccs1,-1,0,7.2*,5,0,0
Cc1sc(N=Nc2ccc(N(C)C)cc2)[n+]([O-])c1C,4,3.7*,2,·,5,0
